SKKanGAS inh – SKKanGAS growth inhibition. S. pyogenes SKKanGAS, kanamycin growth, BacTiter-Glo, 6 h. inhibition, % at 7.5 µM. 300,000 tested, 1.3% active;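 active = mean replicate score, as percent of positive control median, at least 50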;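 also: strain carries kanamycin resistance gene driven by streptokinase promoter and grows in 40 µg/ml kanamycin; loss of luminescence reflects streptokinase promoter inhibition or plain growth inhibition; 0% = median of DMSO wells and 100% = positive control at its reference dose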
tim23-1 inh – inhibits growth of tim23-1 mutant yeast; 330,000 tested, 1.3% active; S. cerevisiae tim23-1 growth, BacTiter-Glo luminescence, 24 h; inhibition, % at 20 µM;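 active = growth inhibition of the mutant yeast at or above 50%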;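 also: temperature-sensitive mutant grown at 25 °C; plate controls were DMSO-treated mutant yeast for no effect and medium wells lacking yeast for full effect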
NLRP3 yeast inh – inhibitors of NALP3 inflammasome in yeast; Yeast reconstituted NLRP3/ASC/caspase-1, beta-gal luminescence, 24 h; inhibition, % at 10 µM; 330,000 tested, 0.39% active; AID 2825;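 active = inhibition of 50% or more; inactive = inhibition below 50%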;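 also: plate controls were induced DMSO wells for no effect and uninduced yeast grown without galactose for full effect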
tim10-1 inh – inhibits growth of tim10-1 mutant yeast; S. cerevisiae tim10-1 ts strain growth, BacTiter-Glo, 24 h; inhibition, % at 20 µM; 330,000 tested, 2.2% active; AID 463190;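 active = inhibition of at least 40%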;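 also: mutant grown at 25 °C; 0% = DMSO wells with yeast and 100% = wells holding no yeast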
TIM10 inh – TIM10 yeast growth inhibition. S. cerevisiae TIM10 strain growth, BacTiter-Glo luminescence, 24 h. 330,000 tested, 1.4% active. inhibition, % at 10 µM. AID 463195;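 active = inhibition of 40% or more at the single tested concentration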;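 also: wild-type TIM10 isogenic control strain grown at permissive 25 °C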
NALP1 yeast inh – inhibitors of NALP1 inflammasome in yeast | S. cerevisiae NALP1/ASC/caspase-1 growth, X-gal OD620, 72 h | 280,000 tested, 0.61% active | inhibition, % at 10 µM; in the data active = inhibition mostly above about 24%, no sharp cut-off; inactive = mostly below about 32%
tim10-1 conf – confirmation of tim10-1 mutant yeast growth inhibitors; shares compounds with tim10-1 inh; S. cerevisiae tim10-1 ts strain growth, BacTiter-Glo, 24 h; inhibition, % at 20 µM; 7,400 tested, 56% active;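 active = inhibition of yeast growth at or above a set limit in either of two repeat tests at 20 µM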;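 also: tim10-1 mutant grown at permissive 25 °C to find synthetic lethal compounds; 0% = DMSO yeast wells and 100% = medium wells without yeast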
tim10 confirm – TIM10 yeast growth inhibition, confirmed. AID 463215. 4,600 tested, 63% active. S. cerevisiae tim10 strain growth, BacTiter-Glo luminescence, 24 h. inhibition, % at 10 µM. shares compounds with TIM10 inh;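 active = inhibition of yeast growth at or above a set limit in either of two replicates at 10 µM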;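 also: this counterscreen used the strain with wild-type TIM10; 0% = yeast with DMSO and 100% = medium wells lacking yeast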
tim23-1 confirm – tim23-1 yeast growth inhibition, confirmed. shares compounds with tim23-1 inh. S. cerevisiae tim23-1 growth, BacTiter-Glo luminescence, 24 h. inhibition, % at 20 µM. 4,400 tested, 83% active;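 active = inhibition above about 39% in either of two replicate wells at 20 µM, limit read from the data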;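 also: temperature-sensitive tim23-1 mutant grown at 25 °C; 0% = DMSO wells with yeast and 100% = medium wells without yeast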
Numbers without * were called inactive. This is a sample that favours compounds with a hit; in the whole collection about 4.9% have one here.

O=[N+]([O-])c1ccc(NC(=S)NCCc2ccccc2)cc1 was read as SKKanGAS inh 5, tim23-1 inh 52*, NLRP3 yeast inh 35, tim10-1 inh 67*, TIM10 inh 59*, NALP1 yeast inh 34, tim10-1 conf 57*, tim10 confirm 52* and tim23-1 confirm 69*.
COc1ccc(OC)c(/C=c2\sc3nc(-c4cccs4)nn3c2=O)c1 was read as SKKanGAS inh 7, tim23-1 inh 53*, NLRP3 yeast inh 8, tim10-1 inh 49*, TIM10 inh 28, NALP1 yeast inh 46, tim10-1 conf 37* and tim23-1 confirm 47*.
`O=C1CCC/C=C\C[C@@H](CC(=O)N(CCO)Cc2ccccc2)C(=O)N[C@H](c2ccccc2)CO1` gave tim23-1 inh 12, NLRP3 yeast inh -4, tim10-1 inh 13 and TIM10 inh 3.
`Cc1ccc(NC(=S)NCc2ccc3[nH]c4c(c3c2)CCCC4)cc1` gave SKKanGAS inh 7, tim23-1 inh 48, NLRP3 yeast inh 27, tim10-1 inh 47*, TIM10 inh 46*, NALP1 yeast inh 15, tim10-1 conf 29* and tim10 confirm 30.
`O=C(COC(=O)c1ccccc1-n1cnnn1)c1ccc(F)cc1` gave SKKanGAS inh -4, tim23-1 inh -12, NLRP3 yeast inh 11, tim10-1 inh -11 and TIM10 inh -6.
Screening COc1ccc(C(CNC(=O)C(=O)NC2CCCCC2)N2CCN(C)CC2)cc1 (configuration not stated) returned SKKanGAS inh -1, tim23-1 inh -8, NLRP3 yeast inh 13, tim10-1 inh 1 and TIM10 inh 1.
For Cc1onc(-c2ccccc2)c1C(=O)N1CCN(c2ccc([N+](=O)[O-])cc2)CC1 the results were SKKanGAS inh 6, tim23-1 inh -3, NLRP3 yeast inh -11, tim10-1 inh -15, TIM10 inh -5 and NALP1 yeast inh 15.
For CCCCOC(=O)c1ccc(NC(=O)c2nn(C)cc2Br)cc1 the results were SKKanGAS inh 19, tim23-1 inh 55*, NLRP3 yeast inh 29, tim10-1 inh 52*, TIM10 inh 48*, NALP1 yeast inh 0, tim10-1 conf 50*, tim10 confirm 41* and tim23-1 confirm 67*.
For COc1ccc(C(=O)NC(=O)CSc2nc3nc(C)cc(C)n3n2)cc1 the results were tim23-1 inh 4, NLRP3 yeast inh 5, tim10-1 inh 0 and TIM10 inh -6.
Fc1ccccc1Sc1ccccc1CNC1=NCCN1 was read as SKKanGAS inh -1, tim23-1 inh 10, NLRP3 yeast inh 14, tim10-1 inh 27, TIM10 inh 9 and NALP1 yeast inh 42.
`CCOc1ccccc1NC(=O)c1nc(S(=O)(=O)Cc2ccccc2)ncc1Cl` gave SKKanGAS inh 59*, tim23-1 inh 78*, NLRP3 yeast inh 45, tim10-1 inh 59*, TIM10 inh 32, NALP1 yeast inh 19, tim10-1 conf 41* and tim23-1 confirm 74*.
O=C(c1ccc(F)cc1)N1CCN(S(=O)(=O)c2ccc(Br)cc2)CC1 was read as SKKanGAS inh 2, tim23-1 inh 13, NLRP3 yeast inh 0, tim10-1 inh 15, TIM10 inh -5 and NALP1 yeast inh 23.
Screening CN=C(C[N+](=O)[O-])NCCSCc1ccc(CN(C)C)o1 returned tim23-1 inh -71, NLRP3 yeast inh 32, tim10-1 inh -21 and TIM10 inh -21.
COc1ccc(NC(=O)/C(Cl)=C(/Cl)S(=O)Cc2ccccc2)cn1 (configuration not stated) was read as SKKanGAS inh -21, tim23-1 inh 86*, NLRP3 yeast inh 22, tim10-1 inh 49*, TIM10 inh 69*, NALP1 yeast inh 13, tim10-1 conf 34*, tim10 confirm 84* and tim23-1 confirm 14.
Screening CC[C@@H]1CC=C[C@H]2[C@H]1C(=O)N(Cc1ccccc1)[C@H]2c1cc(C)ccc1F returned SKKanGAS inh 58*, tim23-1 inh 51*, NLRP3 yeast inh 8, tim10-1 inh 55*, TIM10 inh 50*, NALP1 yeast inh 1, tim10-1 conf 35*, tim10 confirm 38* and tim23-1 confirm 54*.
Cc1ccc(-c2cc(-c3ccccc3C)[nH]n2)c(O)c1 was read as tim23-1 inh 74*, NLRP3 yeast inh 21, tim10-1 inh 48*, TIM10 inh 49*, NALP1 yeast inh -20, tim10-1 conf 58*, tim10 confirm 57* and tim23-1 confirm 54*.
Screening CN1Cc2c(N3CCOCC3)nc3sc(C(=O)c4ccc(Br)cc4)c(N)c3c2CC1(C)C returned SKKanGAS inh 16, tim23-1 inh 58*, NLRP3 yeast inh 45, tim10-1 inh 58*, TIM10 inh 21, NALP1 yeast inh 11, tim10-1 conf -16 and tim23-1 confirm 53*.
For FC(F)(F)c1ccccc1/C=N/n1c(C2CCCCC2)n[nH]c1=S the results were SKKanGAS inh 56*, tim23-1 inh 51*, NLRP3 yeast inh 9, tim10-1 inh 48*, TIM10 inh 33, NALP1 yeast inh -8, tim10-1 conf 33* and tim23-1 confirm 51*.
CC1CCCC(NC(=O)CSc2ncccn2)C1C (configuration not stated) was read as tim23-1 inh 35, NLRP3 yeast inh -7, tim10-1 inh 16 and TIM10 inh 1.
For CCCc1cc(C(=O)NNC(=S)NCC)c2ccccc2n1 the results were SKKanGAS inh 1, tim23-1 inh 5, NLRP3 yeast inh 23, tim10-1 inh 26, TIM10 inh 5 and NALP1 yeast inh -4.
CCCCn1cnc2c(sc3nc4c(cc32)CSC(C)(C)C4)c1=O was read as SKKanGAS inh -5, tim23-1 inh 13, NLRP3 yeast inh 11, tim10-1 inh 23, TIM10 inh 15 and NALP1 yeast inh 31.
For CN(C)CCCN(C(=O)c1ccc(S(=O)(=O)N(C)Cc2ccccc2)cc1)c1nc2cc3c(cc2s1)OCO3 the results were SKKanGAS inh 5, tim23-1 inh 18, NLRP3 yeast inh 21, tim10-1 inh 37, TIM10 inh 19 and NALP1 yeast inh 21.
Screening CC(C)CNC(=S)N1CCC(Cc2ccccc2)CC1 returned SKKanGAS inh 9, tim23-1 inh 28, NLRP3 yeast inh 46, tim10-1 inh 26, TIM10 inh 9 and NALP1 yeast inh 7.

Assay outcomes (PubChem)
